Data: PubChem BioAssay AID588343 (Broad Institute, 2011)
About 650 (54%) of roughly 1,200 compounds were called active. Inconclusive results (about 5%) are left out.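 The calls were made as follows: active = signal-lowering curve whose fitted half-maximal concentration is at or below ten times the top valid dose tested; inconclusive = flat curve with 30 to 70% inhibition, or poor fit; inactive = signal increase, flat within 30%, or potency beyond limit.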 The set was probably picked from earlier hits. The list is a sample of the results. A call without a number means that no potency is given here. Potency and affinity values are given separately.

Assay: inhibitors of LMP1-driven NF-kB reporter, dose response, cell-based, HEK293, luciferase, cherry-pick (AID 588343)
Conditions: HEK293 LMP1 TES2 NF-kB luciferase reporter, 16 h; series mostly up to 35 µM

SMILES	outcome
Fc1cccc(Cl)c1/C=N/n1c(-c2cccnc2)n[nH]c1=S	inactive
O=C(NCc1ccco1)C1CC(=O)N(c2cccc(Cl)c2)C1 (stereo not given)	inactive
COc1ccc(/C=C/C(=O)OCC(=O)NCc2ccco2)cc1OC	inactive
COc1cc(NCCCCCCN)c2ncccc2c1OC	inactive
O=C(Nc1ccc(F)c(F)c1)C1CCCCC1	inactive
Cc1ccc(S(=O)(=O)N2CCN(C(=O)CSc3nnnn3C)C2)cc1	inactive
COC(=O)c1ccccc1NC(=O)CSc1nnnn1C	inactive
O=C1c2ccccc2C(O)N1Cc1ccccc1 (stereo not given)	inactive
Cc1cc(=S)[nH]c2ccccc12	inactive
Cc1ccc(-n2c(=O)c3c(c4cc(C)ccc4n3C)n(CC(=O)NCC3CCCO3)c2=O)cc1 (stereo not given)	inactive
COC(=O)c1c(O)ccc(Oc2ccccc2)c1C(=O)OC	inactive
CC1CCN(CCOc2ccc(C(=O)c3ccccc3)cc2)CC1	inactive
NC(=O)OCC(COC(N)=O)c1ccccc1	inactive
O=C(O)c1ccccc1Nc1cccc(OCc2ccc3ccccc3n2)c1	inactive
CCN(CC)S(=O)(=O)c1ccc(N=NC2=C(O)CCCC2=O)cc1	inactive
Cc1cc(NC(=O)CSc2ccnc(=O)[nH]2)no1	inactive
COC(=O)c1c(NC(=O)c2nn(C)cc2Cl)sc2c1CCCC2	inactive
Nc1ccccc1SC1CC(=O)N(c2ccccc2Cl)C1=O (stereo not given)	inactive
Cc1ccc(S(=O)(=O)N[C@H](C(=O)N2CCC(C(=O)N[C@@H](CC(=O)O)C(=O)O)CC2)C(C)C)cc1	inactive
CCCSc1ccc([C@@H]2[C@H]3C(=O)N(C)C(=O)[C@H]3[C@]3(C(=O)OC)CCCN23)cc1OC	inactive
CC(C)N1CCN(c2ccc(OC[C@H]3CO[C@](Cn4cncn4)(c4ccc(Cl)cc4Cl)O3)cc2)CC1	inactive
COC(=O)C1=C(C(=O)c2ccccc2)C(c2ccccc2)n2nnnc2N1 (stereo not given)	inactive
Cc1cc(C)n2nc(CC(=O)NC3CCCCCC3)nc2n1	inactive
Cc1cc(=O)[nH]c(N/N=C/c2ccc(C)o2)n1	inactive
Cc1cc(C)c2sc(NC(=O)C3CC3)nc2c1	inactive
CCSC1=C(C#N)C(c2ccc(C)o2)CC(=O)N1 (stereo not given)	inactive
CC(=O)/C=C/c1ccccc1O	inactive

SMILES	outcome
COc1ccc(-c2csc(Nc3cccc(C)n3)n2)cc1OC	inactive
CCOC(=O)c1c(NC(=O)C2C3CCC(O3)C2C(=O)O)sc(C)c1-c1ccc(F)cc1 (stereo not given)	inactive
COc1ccc([C@H]2N[C@]3(CCCN(Cc4ccco4)C3=O)[C@H]3C(=O)N(Cc4ccccc4)C(=O)[C@@H]23)cc1	inactive
CCN1C(=O)[C@@H]2[C@@H](c3ccc(-c4ccc(Cl)c(Cl)c4)cc3)N3CCC[C@@]3(C(=O)OC)[C@@H]2C1=O	inactive
O=C1N[C@@H](Cc2c[nH]c3ccccc23)COC(=O)[C@H](Cc2ccc(F)cc2)C/C=C\C[C@H]1CC(=O)N(CCO)Cc1ccccc1	inactive
Cc1sc2nc(SCC(=O)OC(C)C)n(C)c(=O)c2c1C	inactive
CCCCCn1c(N2CCOCC2)nc2c1c(=O)n(CC(N)=O)c(=O)n2C	inactive
COc1cc2c(CCNC(C)=O)c[nH]c2cc1Cl	inactive
CC(C)OCCCNC(=O)C1CCC(CNS(=O)(=O)c2ccccc2)CC1 (stereo not given)	inactive
O=S(=O)(NC1c2cccc3cccc(c23)C1Sc1ncccn1)c1ccccc1 (stereo not given)	inactive
COc1ccc(C(=O)NCCNc2nc3cc(C)c(C)cc3cc2C)cc1	inactive
Cc1onc(-c2ccccc2)c1C(=O)NC(=S)NNC(=O)c1ccc(O)cc1O	inactive
CCC(C)(C)NC(=O)C(c1ccc(F)cc1)N(CCOC)C(=O)CCC(=O)Nc1nccs1 (stereo not given)	inactive
COc1cccc(C(=O)OCn2nnc3ccccc3c2=O)c1OC	inactive
O=C(O)c1ccc(C=NN=C2c3ccccc3-c3ccccc32)cc1	inactive
O=C(N/N=C/c1cccnc1)c1cc(-c2cccs2)nc2ccccc12	inactive
CNC(=S)Nc1ccc2nc(C)c(C)nc2c1	inactive
O=C1CC(c2cccs2)Cc2nc(NC(=O)C3CC3)ncc21 (stereo not given)	inactive
CC(C)[C@H](N[C@@H](C)c1ccccc1)c1c(O)ccc2ccccc12	inactive
CCn1c(SC(C)C)nnc1-c1c[nH]c2ccccc12	inactive
COc1ccccc1-n1c(-c2ccccc2)n[nH]c1=S	inactive
CC(=O)c1cc(C(=O)Nc2ccc(C(=O)O)cc2)oc1C	inactive
COc1ccc(-c2nc(CN3CCC(C(=O)N4CCOCC4)CC3)c(C)o2)cc1C	inactive
COc1ccc(-n2cnc3c(cnn3CCC#N)c2=N)cc1	inactive
O=C(N/C(=C/c1ccc(Br)cc1)C(=O)N1CCOCC1)c1ccc(Br)o1	inactive
CCN(CC(=O)NCc1ccc(F)cc1)CC(=O)Nc1cc(S(=O)(=O)N(C)C)ccc1C	inactive
O=C(Nc1cc(Cl)ccc1Cl)C1Cc2ccccc2O/C1=N\O (stereo not given)	inactive

SMILES	outcome
COc1ccc(CNC(=O)N2[C@H]3CC[C@@H]2C=C(c2ccc(F)cc2OCc2ccccc2)C3)cc1OC	inactive
Clc1cccc(CN2CCCCCC2)c1	inactive
Cc1cccc(Cn2nc(-n3cccc3)c3c(C)cc(C)nc32)c1	inactive
CN1CCc2cccc3c2C1Cc1ccc(O)c(O)c1-3 (stereo not given)	inactive
CCOc1ccccc1C(=O)NC1CC2CCCC(C1)N2Cc1nnnn1Cc1ccco1 (stereo not given)	inactive
COc1ccc(OC)c(NC(=O)COC(=O)COc2ccc(Nc3ccccc3)cc2)c1	inactive
COc1ccccc1NC(=O)C(=O)N/N=C(\C)CC(=O)Nc1ccccc1C(F)(F)F	inactive
S=C(NN=C1C2CC3CC(C2)CC1C3)Nc1ccccc1	inactive
CC(=O)Nc1ccc(S(=O)(=O)N2CCCC2)cc1	inactive
COc1ccc(S(=O)(=O)N2CCCCCC2)cc1C(=O)OCc1cccc(OC)c1OC	inactive
COC(=O)c1cc2n(n1)CCN(Cc1ccccc1Cl)C2=O	inactive
COC(=O)CCCC[C@@H]1SC[C@@H](NC(=O)OC)[C@@H]1NC(=O)OC	inactive
N#CCCn1cc(C(=O)Nc2ccccn2)c(-c2ccccc2)n1	inactive
C/C(=N\Nc1ccc(C(F)(F)F)cc1[N+](=O)[O-])C(C)C	inactive
CN(CC(=O)Nc1cccnc1)S(=O)(=O)c1ccc(Br)cc1	inactive
COc1ccc(S(=O)(=O)N2CCOCC2)cc1NC(=O)COC(=O)CCS(=O)(=O)c1ccc(C)cc1	inactive
N#CCN(N=Nc1ccccc1)c1ccccc1	inactive
COc1cc(C2NC(=O)NC(C)=C2C(=O)OC2CCCC(C)C2)cc(Br)c1O (stereo not given)	inactive
COc1cccc(C2=CC(=O)C[C@H](c3ccc4c(c3)OCO4)C2)c1	inactive
CCOC(=O)C1CCN(S(=O)(=O)Cc2ccccc2)C1=O (stereo not given)	inactive
Cc1cc(N2CCCC2=O)cc(C)c1S(=O)(=O)Nc1c(C)nn(C)c1C	inactive
N#CC1=C(N)OC2=C(C(=O)CCC2)C12C(=O)N1CCCc3cccc2c31 (stereo not given)	inactive
O=C1CCc2cc(OCCCCc3nnnn3C3CCCCC3)ccc2N1	inactive
CN(C)S(=O)(=O)c1cccc(NC(=O)c2n[nH]c(=O)c3ccccc23)c1	inactive
Cc1cc(C)nc(SCC(=O)OCN2C(=O)c3ccccc3C2=O)n1	inactive
Cc1cc(N=Cc2c(O)ccc3cc(Br)ccc23)no1	inactive
Cc1cc2ccccc2n1CCNC(=O)COc1ccc2ccccc2c1	inactive

SMILES	outcome
CCOc1cccc(CNc2nnnn2C)c1	inactive
CCOc1ccc(S(=O)(=O)N2CCC(C(=O)NCCc3ccc(S(N)(=O)=O)cc3)CC2)cc1	inactive
CCOc1ccc(N(C(C)C(=O)N2CCCCCC2)S(C)(=O)=O)cc1 (stereo not given)	inactive
COc1ccccc1/C=C/C(=O)c1ccc(Cl)cc1	inactive
CCn1c(NC(=O)c2ccc(C)cc2)c2ccccc2nc1=O	inactive
COc1ccc(NC(=O)c2cc3c(CO)cnc(C)c3oc2=Nc2cccc(F)c2)c(OC)c1	inactive
Brc1ccc(-c2csc(N3CCCCCC3)n2)cc1	inactive
C=CCn1c(SCc2ccc3nonc3c2)nnc1-c1cccs1	inactive
Oc1ccccc1C=NN=Cc1c(O)ccc2ccccc12	inactive
COc1cccc(/C=N\NC(=O)c2ccc(C)nc2)c1	inactive
COc1cc(C2CC(=O)N3CN(Cc4ccccc4)CSC3=C2C#N)ccc1OCc1ccccc1 (stereo not given)	inactive
Cc1cc(C)c(S(=O)(=O)N2CCN(C(=O)c3ccccc3OCc3c(C)noc3C)CC2)c(C)c1	inactive
COc1cc(OC)cc(C(=O)N[C@H](C(=O)OCC(=O)c2ccc(C)c([N+](=O)[O-])c2)C(C)C)c1	inactive
COCCn1c(SCC(=O)N2CCc3ccccc32)nc2c(c1=O)SC(C)C2 (stereo not given)	inactive
COCCNC(=O)C1CCC(CNS(=O)(=O)c2ccccc2)CC1 (stereo not given)	inactive
COc1ccc(N2C3=[N+](CC2(C)O)c2ccccc2CC3)cc1 (stereo not given)	inactive
CC(CCc1ccco1)N(C)S(=O)(=O)c1csc(C(N)=O)c1 (stereo not given)	inactive
CCc1nnc(NC(=O)c2cc(S(=O)(=O)N3CCN(CC)CC3)ccc2Cl)s1	inactive
Cc1nn(CCCC(=O)Nc2cccnc2Cl)c(C)c1[N+](=O)[O-]	inactive
Cc1ccc(N2C(=O)c3ccccc3C2Nc2cccnc2)nc1 (stereo not given)	inactive
COC(=O)C1=NNC(C(=O)OC)C1c1ccccc1 (stereo not given)	inactive
CCOC(=O)C1=C(C)N(C)C(=O)NC1c1ccccc1OC (stereo not given)	inactive
CCCN(CC1CC1)c1nc(C)nc(Nc2c(Cl)cc(Cl)cc2Cl)c1Cl	inactive
CC1CCC(NC(=O)CC2Oc3ccccc3NC2=O)CC1 (stereo not given)	inactive
